Mtb FBA inh: inhibits M. tuberculosis FBA enzyme | inhibition, % at 1 µM | AID 588726 | purified M. tuberculosis FBA, fluorescence read-out | hit rate 2.3% among 360,000 | P9WQA3; in the data active = inhibition above about 27%;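 note: 0% = vehicle and 100% = reference inhibitor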
Target sequence (P9WQA3 whole entry, looked up): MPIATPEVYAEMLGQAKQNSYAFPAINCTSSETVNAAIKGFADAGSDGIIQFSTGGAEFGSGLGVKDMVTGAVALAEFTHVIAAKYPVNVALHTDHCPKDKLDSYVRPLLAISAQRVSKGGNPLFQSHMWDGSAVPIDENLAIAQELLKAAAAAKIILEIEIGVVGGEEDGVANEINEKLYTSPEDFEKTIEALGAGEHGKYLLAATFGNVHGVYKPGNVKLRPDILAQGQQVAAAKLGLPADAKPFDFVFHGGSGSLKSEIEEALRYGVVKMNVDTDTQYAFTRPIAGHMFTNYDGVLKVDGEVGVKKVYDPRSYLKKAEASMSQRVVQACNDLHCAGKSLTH
RecA intein inh: blocks M. tuberculosis RecA intein splicing; cell-free RecA intein splicing, fluorescence; hit rate 0.75% among 290,000; inhibition, % (concentration not given with the values); in the data active = inhibition above about 30%;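 note: 0% = vehicle wells and 100% = reference inhibitor control wells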
Mtb betalactam: beta-lactam sensitization of Mtb H37Rv | inhibition, % at 25 µM | M. tuberculosis H37Rv growth with meropenem, percent inhibition | AID 434955 | hit rate 0.27% among 330,000;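 note: growth measured after seven days incubation then overnight dye step; 0% = bacteria only wells and 100% = bacteria with antibiotic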
GDH-TPI counter-1: inhibits GDH-TPI coupling enzymes, artifact for Mtb FBA screen; GDH-TPI coupled enzyme counterscreen, NADH absorbance; inhibition, % at 4.8 µM; hit rate 1.2% among 360,000; AID 588335; in the data active = inhibition above about 30%;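 note: 0% = DMSO wells and 100% = wells lacking the enzyme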
UGM FP inh: blocks M. tuberculosis UGM enzyme; purified UGM, fluorescence polarization probe displacement; inhibition, % at 10 µM; hit rate 0.06% among 320,000; AID 504406; in the data active = inhibition above about 10%, passing the limit was not always enough
Rv3671c protease: Rv3671c (M. tuberculosis) protease inhibition. AID 2606. P9WHR9. inhibition, % at 5.96 µM. hit rate 0.048% among 320,000; in the data active = inhibition above about 38%;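 note: extracellular domain of Rv3671c used as enzyme; 0% = enzyme with DMSO and 100% = no enzyme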
Mtb FBA inh conf: confirmation of M. tuberculosis fructose-bisphosphate aldolase inhibitors | inhibition, % at 1 µM | purified M. tuberculosis FBA, fluorescence read-out | hit rate 78% among 5,600 | shares compounds with Mtb FBA inh | AID 651616; in the data active = inhibition above about 27%;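 note: 0% = vehicle wells and 100% = reference inhibitor wells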
GDH-TPI counter-2: inhibits GDH-TPI coupling enzymes, flagging Mtb FBA hits; shares compounds with Mtb FBA inh; inhibition, % at 1 µM; hit rate 81% among 5,600; GDH-TPI coupled enzyme counterscreen, fluorescence; AID 652141; in the data active = inhibition above about 10%
GDH-TPI dose: GDH-TPI dose response counter-screen for Mtb FBA. shares compounds with Mtb FBA inh. GDH-TPI coupled enzyme assay, fluorescence, artifact counterscreen. IC50, µM. hit rate 79% among 170
The depositor's hits bear a star; u = inconclusive; x = no result given; + = active, no number. Only some compounds are listed: those with a hit (about 4% of all), similar ones and a draw of the others. Unless noted, the rule behind the calls is not given here.

SMILES	Mtb FBA inh	RecA intein inh	Mtb betalactam	GDH-TPI counter-1	UGM FP inh	Rv3671c protease	Mtb FBA inh conf	GDH-TPI counter-2	others
CCC1(C(=O)OC)CCc2c(cc(OC)c3ccccc23)C1=O (configuration not stated)	28*	x	18	4	6	-5	111*	71*
CCOC(=O)C1=CCN(S(=O)(=O)c2ccc(C)cc2)C1c1ccc(CC)cc1 (configuration not stated)	0	x	x	x	x	x	x	x
Cc1ccc(NC(=O)Cn2c(/C=C/c3ccccc3)nc3ccccc32)cc1C	29*	-1	-3	10	0	-2	68*	53*
COc1ccccc1CNC(=O)N1CCN(c2ccccc2C)CC1	2	-3	5	-7	0	-11	x	x
Cc1ccc(C(C)C)c(OCCNCCc2ccccc2)c1	5	x	67	15	0	3	x	x
Clc1ccc(-c2ccnc(-n3cccc3)n2)s1	45*	-14	-4	16	2	-1	+	157*
Cn1cc2ccc(N)cc2n1	29*	x	x	0	x	x	68*	56*
Cc1cccc2cc(/C=N/Nc3ccc(C(=O)O)cc3)c(Cl)nc12	5	x	2	22	4	9	x	x
Cc1cccc2c(N)c3c(nc12)N(C)CC3	31*	-3	-3	-4	1	-4	77*	45*
O=C(NCCO)Nc1ccc2nsnc2c1	19	x	-6	11	1	4	x	x
COc1ccc(Nc2oc(-c3cccs3)nc2C#N)cc1	10	3	6	16	3	-5	x	x
CN(C)c1ccc(C2C=C(c3ccc(Cl)cc3OC(F)F)Nc3ncnn32)cc1 (configuration not stated)	1	-18	79	4	-1	7	x	x
CC(=O)Nc1ccc(-c2ccnc3c2CC(C)(C(=O)NC(C)C)O3)cc1 (configuration not stated)	9	x	x	2	x	x	x	x
CCN(CC)c1ccc(/C=N/Nc2ccccc2)c(O)c1	2	4	1	17	2	7	x	x
Cc1ccc(C)c(N2CCN(C(=S)Nc3ccc4nc(N5CCN(C)CC5)cc(C)c4c3)CC2)c1	15	3	97	9	0	5	x	x
CCn1c(SCC(=O)N2CCOCC2)nnc1-c1cccs1	70*	0	15	6	0	-2	142*	117*
CCOCCCNC(=O)c1cc2c(=O)[nH]c3ccccc3c2s1	71*	3	0	11	-1	-5	+	+
Fc1cccc2sc(Nc3nc4cc5c(cc4s3)OCCO5)nc12	39*	0	77	16	1	11	-5	-5
COc1ccc(-n2nc3cc(C)c(NC(=O)CC(C)C)cc3n2)cc1	x	-5	x	x	x	x	x	x
N#Cc1cccc(NC(=O)c2cc(C3CCCCN3S(=O)(=O)c3ccccc3)on2)c1 (configuration not stated)	1	x	x	11	x	x	x	x
CCOC(=O)C1=CCN(S(=O)(=O)c2ccc(C)cc2)C1c1ccc(Cl)c(Cl)c1 (configuration not stated)	-4	x	x	x	x	x	x	x
CCOC(=O)c1c(C)[n+](-c2ccc(C)cc2)c(CC)c2cc(OC)c(OC)cc12	41*	-2	-4	11	-2	-4	82*	57*
CCN(CC)S(=O)(=O)c1cc(C(=O)OCC(=O)Nc2ccc(-c3nc4ccc(C)cc4s3)cc2)ccc1F	13	0	-3	3	-2	-2	x	x
CC1(C)C2(C#N)C(=O)NC(=O)C12C#N (configuration not stated)	1	x	x	-4	x	x	x	x
CC(C)C(OC(=O)c1ccco1)C(=O)NCc1ccc2c(c1)OCO2 (configuration not stated)	74*	1	-4	2	1	1	135*	84*
SMILES	Mtb FBA inh	RecA intein inh	Mtb betalactam	GDH-TPI counter-1	UGM FP inh	Rv3671c protease	Mtb FBA inh conf	GDH-TPI counter-2	others
O=C(CN1C(=O)c2cccc3cccc(c23)C1=O)NCCCO	52*	-1	3	17	-4	3	27	24*
CCOC(=O)Cn1c2ccccc2n2nc(CCC(=O)O)c(=O)nc12	58*	4	1	2	-1	-6	-2	-3
COc1ccc(N2C3=C(C(=O)CC(C)(C)C3)C(c3ccccc3OC)C3=C2CC(C)(C)CC3=O)cc1	50*	-59	1	-2	-1	-3	76*	60*
CCCCC[C@@H](/C=C/C1C(=O)C=C[C@H]1C/C=C\CCCC(=O)O)OC(C)=O (some centres not stated)	-1	x	x	6	x	x	x	x
O=C(COc1ccc(F)cc1)Nc1nnc(-c2ccncc2)s1	47*	-2	2	25	2	2	90*	66*
CCCCN(C)C(=O)c1cc2cc3ccc(OC)cc3nc2o1	78*	-1	10	15	-2	-4	3	2
CCOc1ccc(-n2nc3ccc(N)cc3n2)cc1	74*	1	25	16	1	x	14	1	GDH-TPI dose=1.1*
COc1ccc(S(=O)(=O)NCCc2cn3nc(C)c(C)nc3n2)cc1F	61*	-166	3	9	-1	9	+	149*
COc1ccc(NC(=O)C(=O)c2cn(CC(=O)N3CCCC3)c3ccccc23)cc1OC	6	-2	-2	14	0	-5	x	x
O=c1cc(-c2cc3ccccc3o2)c2cc(O)ccc2o1	0	-1	u	16	-1	-7	x	x
COc1cccc(CN(C(=O)c2ccc([N+](=O)[O-])cc2)C2CCS(=O)(=O)C2)c1 (configuration not stated)	64*	0	5	12	0	4	101*	79*
CCCc1cc(=O)oc2cc(OCc3ccc(C(=O)O)o3)ccc12	36*	1	-3	13	1	4	17	1	GDH-TPI dose=4.8*
CCOc1ccc2nc(C(C)O)[nH]c2c1 (configuration not stated)	3	1	-1	3	2	3	x	x
Cc1cccc(OCCNC(=O)CCNS(=O)(=O)c2ccc3ccccc3c2)c1	2	x	6	1	-2	-3	x	x
Cc1cccc(NC(=O)CCNS(=O)(=O)c2ccc3[nH]c(=O)oc3c2)c1	-1	-5	-8	-1	5	-9	x	x
O=C(NCc1ccc(F)c(F)c1)C1Cc2c(-c3ccc4c(c3)OCO4)ccnc2O1 (configuration not stated)	49*	x	x	-2	x	x	177*	136*
O=C1Nc2ccc(S(=O)(=O)NCc3ccccn3)c3cccc1c23	76*	-67	x	11	x	x	67*	52*
COc1ccc(CNC(=O)CC(C)CC2=NS(=O)(=O)c3ccccc3N2)cc1 (configuration not stated)	-1	4	0	-6	0	-1	x	x
COCCCn1c(C(=O)N2CC(C)OC(C)C2)cc2c(=O)n3cccc(C)c3nc21 (configuration not stated)	74*	2	-4	27	0	-11	+	+
CC(C)OCCCNC(=O)CN1C(=O)CSc2ccc(S(=O)(=O)N3CCCCC3)cc21	3	0	1	8	2	-8	x	x
